# Reference: the supplement of paper PMC4022240
# ± gives the standard deviation.
# T1: HaloTag-ATRX ADD domain (163-292)
# T1 chain: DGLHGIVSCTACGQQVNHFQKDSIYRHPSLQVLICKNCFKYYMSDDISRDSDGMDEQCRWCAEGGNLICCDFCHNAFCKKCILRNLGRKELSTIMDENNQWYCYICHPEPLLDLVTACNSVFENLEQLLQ
# What was measured:
# Assay in all cases: peptide microarray binding signal (635 nm), min-max normalized on array (fraction of array maximum); higher = stronger binding
# Conditions in all cases: peptide region: H3 20-32
# [1] = target: T1, HaloTag-ATRX ADD domain (163-292)
# Summary of the method: (§1)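 For each library, binding signal was taken as the triplicate-spot mean intensity and then min-max scaled. Spots of histone 13-mer peptide–cellulose conjugates on nitrocellulose, printed in triplicate with a Cy3 tracer, were probed for 1 h at 4°C with either biotin-labelled HaloTag reader fusions (10 nM to 1 μM) and streptavidin-Alexa Fluor 647 or rabbit histone antibodies (1:10,000 to 1:2,000) and anti-rabbit Alexa 647. Readout at 635 nm came from an Axon GenePix 4000B.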
# [2] = target: HaloTag-ING2 PHD (mouse Ing2 200-280)
# Summary of the method: as §1
# [3] = target: anti-H3K4me3 antibody ab8580
# Summary of the method: as §1
# [4] = target: anti-H3K9me3 antibody ab8898
# Summary of the method: as §1
# [5] = peptide modifications: H3K23me3 H3K27me3, binder concentration: 1:2,000 dilution
# [6] = peptide modifications: H3K23me3 H3K27me3, binder concentration: 1:10,000 dilution
# [7] = peptide modifications: H3K23me3 H3K27me1, binder concentration: 1:2,000 dilution
# [8] = peptide modifications: H3K23me3 H3K27me1, binder concentration: 1:10,000 dilution
# [9] = peptide modifications: H3K23me2, binder concentration: 1:2,000 dilution
# [10] = peptide modifications: H3K23me2, binder concentration: 1:10,000 dilution
# [11] = peptide modifications: H3K23me2 H3K27me1, binder concentration: 1:2,000 dilution
# [12] = peptide modifications: H3K23me2 H3K27me1, binder concentration: 1:10,000 dilution
# [13] = peptide modifications: H3K23me3 H3K27ac, binder concentration: 1:2,000 dilution
# [14] = peptide modifications: H3K23me3 H3K27ac, binder concentration: 1:10,000 dilution
# [15] = peptide modifications: H3K23me2 H3K27me3, binder concentration: 1:2,000 dilution
# [16] = peptide modifications: H3K23me2 H3K27me3, binder concentration: 1:10,000 dilution
# [17] = peptide modifications: H3K23me2 H3K27ac, binder concentration: 1:2,000 dilution
# [18] = peptide modifications: H3K23me2 H3K27ac, binder concentration: 1:10,000 dilution
# [19] = peptide modifications: H3K23me3, binder concentration: 1:2,000 dilution
# [20] = peptide modifications: H3K23me3, binder concentration: 1:10,000 dilution
# [21] = peptide modifications: H3K23me3 H3K27me2, binder concentration: 1:2,000 dilution
# [22] = peptide modifications: H3K23me3 H3K27me2, binder concentration: 1:10,000 dilution
# [23] = peptide modifications: H3K23me2 H3K27me2, binder concentration: 1:2,000 dilution
# [24] = peptide modifications: H3K23me2 H3K27me2, binder concentration: 1:10,000 dilution
binder,measurement,setting,value
LATKAARKSAPAT [H3 20-32 L A T Kme3 A A R Kme3 S A P A T],peptide microarray binding signal,"[1]; peptide modifications: H3K23me3 H3K27me3, binder concentration: 50 nM",0.00527 ± 0.00011
same,peptide microarray binding signal,"[1]; peptide modifications: H3K23me3 H3K27me3, binder concentration: 500 nM",0.00571 ± 0.00016
same,peptide microarray binding signal,"[2]; peptide modifications: H3K23me3 H3K27me3, binder concentration: 10 nM",0.0186 ± 0.00059
same,peptide microarray binding signal,"[2]; peptide modifications: H3K23me3 H3K27me3, binder concentration: 100 nM",0.0317 ± 0.00033
same,peptide microarray binding signal,[3]; [5],0.0764 ± 0.0055
same,peptide microarray binding signal,[3]; [6],0.116 ± 0.014
same,peptide microarray binding signal,[4]; [5],0.115 ± 0.01
same,peptide microarray binding signal,[4]; [6],0.08 ± 0.0081
LATKAARKSAPAT [H3 20-32 L A T Kme3 A A R Kme S A P A T],peptide microarray binding signal,"[1]; peptide modifications: H3K23me3 H3K27me1, binder concentration: 50 nM",0.00426 ± 0.00018
same,peptide microarray binding signal,"[1]; peptide modifications: H3K23me3 H3K27me1, binder concentration: 500 nM",0.00776 ± 0.00023
same,peptide microarray binding signal,"[2]; peptide modifications: H3K23me3 H3K27me1, binder concentration: 10 nM",0.0209 ± 0.0012
same,peptide microarray binding signal,"[2]; peptide modifications: H3K23me3 H3K27me1, binder concentration: 100 nM",0.0322 ± 0.00049
same,peptide microarray binding signal,[3]; [7],0.0821 ± 0.0052
same,peptide microarray binding signal,[3]; [8],0.0667 ± 0.0068
same,peptide microarray binding signal,[4]; [7],0.0232 ± 0.0031
same,peptide microarray binding signal,[4]; [8],0.0156 ± 0.0017
LATKAARKSAPAT [H3 20-32 L A T Kme2 A A R K S A P A T],peptide microarray binding signal,"[1]; peptide modifications: H3K23me2, binder concentration: 50 nM",0.00671 ± 0.00021
same,peptide microarray binding signal,"[1]; peptide modifications: H3K23me2, binder concentration: 500 nM",0.0138 ± 0.00038
same,peptide microarray binding signal,"[2]; peptide modifications: H3K23me2, binder concentration: 10 nM",0.0263 ± 0.0081
same,peptide microarray binding signal,"[2]; peptide modifications: H3K23me2, binder concentration: 100 nM",0.0536 ± 0.02
same,peptide microarray binding signal,[3]; [9],0.00836 ± 0.0018
same,peptide microarray binding signal,[3]; [10],0.0156 ± 0.0071
same,peptide microarray binding signal,[4]; [9],0.00609 ± 0.0003
same,peptide microarray binding signal,[4]; [10],0.00479 ± 0.00052
LATKAARKSAPAT [H3 20-32 L A T Kme2 A A R Kme S A P A T],peptide microarray binding signal,"[1]; peptide modifications: H3K23me2 H3K27me1, binder concentration: 50 nM",0.00715 ± 0.00054
same,peptide microarray binding signal,"[1]; peptide modifications: H3K23me2 H3K27me1, binder concentration: 500 nM",0.0135 ± 0.00043
same,peptide microarray binding signal,"[2]; peptide modifications: H3K23me2 H3K27me1, binder concentration: 10 nM",0.0174 ± 0.00096
same,peptide microarray binding signal,"[2]; peptide modifications: H3K23me2 H3K27me1, binder concentration: 100 nM",0.0216 ± 0.00093
same,peptide microarray binding signal,[3]; [11],0.00978 ± 0.0012
same,peptide microarray binding signal,[3]; [12],0.0104 ± 0.00071
same,peptide microarray binding signal,[4]; [11],0.00618 ± 0.00062
same,peptide microarray binding signal,[4]; [12],0.00628 ± 0.00021
LATKAARKSAPAT [H3 20-32 L A T Kme3 A A R Kac S A P A T],peptide microarray binding signal,"[1]; peptide modifications: H3K23me3 H3K27ac, binder concentration: 50 nM",0.00665 ± 0.00019
same,peptide microarray binding signal,"[1]; peptide modifications: H3K23me3 H3K27ac, binder concentration: 500 nM",0.0131 ± 0.00029
same,peptide microarray binding signal,"[2]; peptide modifications: H3K23me3 H3K27ac, binder concentration: 10 nM",0.0614 ± 0.0049
same,peptide microarray binding signal,"[2]; peptide modifications: H3K23me3 H3K27ac, binder concentration: 100 nM",0.0929 ± 0.0012
same,peptide microarray binding signal,[3]; [13],0.18 ± 0.021
same,peptide microarray binding signal,[3]; [14],0.218 ± 0.01
same,peptide microarray binding signal,[4]; [13],0.11 ± 0.011
same,peptide microarray binding signal,[4]; [14],0.042 ± 0.002
LATKAARKSAPAT [H3 20-32 L A T Kme2 A A R Kme3 S A P A T],peptide microarray binding signal,"[1]; peptide modifications: H3K23me2 H3K27me3, binder concentration: 50 nM",0.0058 ± 9.2e-05
same,peptide microarray binding signal,"[1]; peptide modifications: H3K23me2 H3K27me3, binder concentration: 500 nM",0.00581 ± 0.00013
same,peptide microarray binding signal,"[2]; peptide modifications: H3K23me2 H3K27me3, binder concentration: 10 nM",0.01343 ± 4.8e-05
same,peptide microarray binding signal,"[2]; peptide modifications: H3K23me2 H3K27me3, binder concentration: 100 nM",0.0205 ± 0.00075
same,peptide microarray binding signal,[3]; [15],0.02482 ± 0.00013
same,peptide microarray binding signal,[3]; [16],0.0215 ± 0.00042
same,peptide microarray binding signal,[4]; [15],0.0892 ± 0.0073
same,peptide microarray binding signal,[4]; [16],0.0609 ± 0.0066
LATKAARKSAPAT [H3 20-32 L A T Kme2 A A R Kac S A P A T],peptide microarray binding signal,"[1]; peptide modifications: H3K23me2 H3K27ac, binder concentration: 50 nM",0.008464 ± 6.7e-05
same,peptide microarray binding signal,"[1]; peptide modifications: H3K23me2 H3K27ac, binder concentration: 500 nM",0.01538 ± 0.00011
same,peptide microarray binding signal,"[2]; peptide modifications: H3K23me2 H3K27ac, binder concentration: 10 nM",0.0514 ± 0.0022
same,peptide microarray binding signal,"[2]; peptide modifications: H3K23me2 H3K27ac, binder concentration: 100 nM",0.0701 ± 0.0049
same,peptide microarray binding signal,[3]; [17],0.0156 ± 0.00055
same,peptide microarray binding signal,[3]; [18],0.0145 ± 0.00025
same,peptide microarray binding signal,[4]; [17],0.0072 ± 0.0012
same,peptide microarray binding signal,[4]; [18],0.00513 ± 0.00017
LATKAARKSAPAT [H3 20-32 L A T Kme3 A A R K S A P A T],peptide microarray binding signal,"[1]; peptide modifications: H3K23me3, binder concentration: 50 nM",0.00323 ± 0.00014
same,peptide microarray binding signal,"[1]; peptide modifications: H3K23me3, binder concentration: 500 nM",0.00476 ± 6.4e-05
same,peptide microarray binding signal,"[2]; peptide modifications: H3K23me3, binder concentration: 10 nM",0.00931 ± 0.00034
same,peptide microarray binding signal,"[2]; peptide modifications: H3K23me3, binder concentration: 100 nM",0.0181 ± 0.00055
same,peptide microarray binding signal,[3]; [19],0.0211 ± 0.0028
same,peptide microarray binding signal,[3]; [20],0.0168 ± 0.00023
same,peptide microarray binding signal,[4]; [19],0.0113 ± 0.0027
same,peptide microarray binding signal,[4]; [20],0.00634 ± 0.00064
LATKAARKSAPAT [H3 20-32 L A T Kme3 A A R Kme2 S A P A T],peptide microarray binding signal,"[1]; peptide modifications: H3K23me3 H3K27me2, binder concentration: 50 nM",0.00871 ± 0.00075
same,peptide microarray binding signal,"[1]; peptide modifications: H3K23me3 H3K27me2, binder concentration: 500 nM",0.0107 ± 0.0013
same,peptide microarray binding signal,"[2]; peptide modifications: H3K23me3 H3K27me2, binder concentration: 10 nM",0.0148 ± 0.0008
same,peptide microarray binding signal,"[2]; peptide modifications: H3K23me3 H3K27me2, binder concentration: 100 nM",0.0242 ± 0.0018
same,peptide microarray binding signal,[3]; [21],0.0639 ± 0.034
same,peptide microarray binding signal,[3]; [22],0.0807 ± 0.021
same,peptide microarray binding signal,[4]; [21],0.0464 ± 0.016
same,peptide microarray binding signal,[4]; [22],0.0257 ± 0.0034
LATKAARKSAPAT [H3 20-32 L A T Kme2 A A R Kme2 S A P A T],peptide microarray binding signal,"[1]; peptide modifications: H3K23me2 H3K27me2, binder concentration: 50 nM",0.00511 ± 6.7e-05
same,peptide microarray binding signal,"[1]; peptide modifications: H3K23me2 H3K27me2, binder concentration: 500 nM",0.00781 ± 0.00026
same,peptide microarray binding signal,"[2]; peptide modifications: H3K23me2 H3K27me2, binder concentration: 10 nM",0.0143 ± 0.0011
same,peptide microarray binding signal,"[2]; peptide modifications: H3K23me2 H3K27me2, binder concentration: 100 nM",0.0265 ± 0.003
same,peptide microarray binding signal,[3]; [23],0.001114 ± 9.2e-06
same,peptide microarray binding signal,[3]; [24],0.000799 ± 8.3e-06
same,peptide microarray binding signal,[4]; [23],0.000861 ± 5.4e-05
same,peptide microarray binding signal,[4]; [24],0.000692 ± 1.9e-05
